ChEMBL document CHEMBL1961873, “Compounds: GSK PKIS; Assays: Nanosyn kinase panel” (2012)

Molecular target: Macrophage-stimulating protein receptor (Homo sapiens) (UniProt Q04912)
Details: at 1 µM

Macrophage-stimulating protein receptor (Homo sapiens), sequence (Q04912 25-304 limits assumed): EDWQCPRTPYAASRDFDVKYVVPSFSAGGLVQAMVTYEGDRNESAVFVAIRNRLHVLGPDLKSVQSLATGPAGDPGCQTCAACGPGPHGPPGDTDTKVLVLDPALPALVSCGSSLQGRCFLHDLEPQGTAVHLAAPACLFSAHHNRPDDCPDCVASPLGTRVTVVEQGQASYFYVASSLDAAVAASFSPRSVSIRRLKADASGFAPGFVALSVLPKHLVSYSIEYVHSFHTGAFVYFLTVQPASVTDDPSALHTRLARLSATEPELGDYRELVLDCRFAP
Macrophage-stimulating protein receptor (Homo sapiens), sequence (Q04912 310-1400 limits assumed): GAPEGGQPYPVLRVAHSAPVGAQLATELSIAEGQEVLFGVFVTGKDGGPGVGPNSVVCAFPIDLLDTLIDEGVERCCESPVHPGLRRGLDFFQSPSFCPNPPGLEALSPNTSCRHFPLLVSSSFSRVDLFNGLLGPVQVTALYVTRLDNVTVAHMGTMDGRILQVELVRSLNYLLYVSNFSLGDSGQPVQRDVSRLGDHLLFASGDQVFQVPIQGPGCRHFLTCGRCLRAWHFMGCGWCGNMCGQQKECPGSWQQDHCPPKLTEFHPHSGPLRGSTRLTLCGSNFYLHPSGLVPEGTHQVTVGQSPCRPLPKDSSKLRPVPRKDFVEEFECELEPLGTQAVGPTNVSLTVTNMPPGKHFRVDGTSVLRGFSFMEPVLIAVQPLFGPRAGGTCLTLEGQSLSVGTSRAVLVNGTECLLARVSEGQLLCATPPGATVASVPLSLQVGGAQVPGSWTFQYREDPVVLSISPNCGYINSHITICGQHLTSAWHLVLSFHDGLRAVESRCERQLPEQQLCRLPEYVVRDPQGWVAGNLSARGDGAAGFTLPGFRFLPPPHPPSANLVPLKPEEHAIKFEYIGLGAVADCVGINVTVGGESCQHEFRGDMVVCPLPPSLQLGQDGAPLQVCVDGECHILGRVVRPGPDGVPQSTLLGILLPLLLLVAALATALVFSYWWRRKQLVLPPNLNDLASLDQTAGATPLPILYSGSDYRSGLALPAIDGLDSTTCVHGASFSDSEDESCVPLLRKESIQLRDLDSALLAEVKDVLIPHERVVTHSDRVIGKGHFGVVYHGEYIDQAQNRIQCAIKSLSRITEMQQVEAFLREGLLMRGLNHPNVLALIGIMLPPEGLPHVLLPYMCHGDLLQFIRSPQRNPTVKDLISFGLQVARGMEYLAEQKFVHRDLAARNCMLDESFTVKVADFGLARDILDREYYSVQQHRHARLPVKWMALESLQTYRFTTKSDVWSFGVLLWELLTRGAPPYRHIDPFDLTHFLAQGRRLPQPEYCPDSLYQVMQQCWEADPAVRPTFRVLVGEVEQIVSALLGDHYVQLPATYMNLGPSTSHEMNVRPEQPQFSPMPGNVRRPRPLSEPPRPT

Compound	inhibition [%]
Cn1cc(C=C2C(=O)Nc3cccnc32)c2ccccc21	0.13
COc1ccc(-c2coc3ncnc(N)c23)cc1	5.93
CS(=O)(=O)CCNCc1nc(-c2ccc3ncnc(Nc4ccc(F)c(Cl)c4)c3c2)cs1	-0.2
O=C1Nc2ccc(C(=O)c3ccco3)cc2C1=Cc1cc(Cl)c(O)c(Cl)c1	18.8
COc1cc2ncn(-c3cc(O[C@H](C)c4ccccc4Cl)c(C(N)=O)s3)c2cc1OC	17.8
CS(=O)(=O)CCN(CC#N)Cc1ccc(-c2ccc3ncnc(Nc4ccc(OCc5cccc(F)c5)c(Cl)c4)c3c2)o1	0.14
CC(C)=Cc1cccc2c1/C(=N/Nc1ccc(S(N)(=O)=O)cc1)C(=O)N2	4.1
CCn1c(-c2nonc2N)nc2c(C#CC(C)(C)O)nc(OC[C@@H](N)c3ccccc3)cc21	6.11

Molecular target: Proto-oncogene tyrosine-protein kinase ROS (Homo sapiens) (UniProt P08922)
Details: at 0.1 µM

Proto-oncogene tyrosine-protein kinase ROS (Homo sapiens), sequence (P08922 whole entry): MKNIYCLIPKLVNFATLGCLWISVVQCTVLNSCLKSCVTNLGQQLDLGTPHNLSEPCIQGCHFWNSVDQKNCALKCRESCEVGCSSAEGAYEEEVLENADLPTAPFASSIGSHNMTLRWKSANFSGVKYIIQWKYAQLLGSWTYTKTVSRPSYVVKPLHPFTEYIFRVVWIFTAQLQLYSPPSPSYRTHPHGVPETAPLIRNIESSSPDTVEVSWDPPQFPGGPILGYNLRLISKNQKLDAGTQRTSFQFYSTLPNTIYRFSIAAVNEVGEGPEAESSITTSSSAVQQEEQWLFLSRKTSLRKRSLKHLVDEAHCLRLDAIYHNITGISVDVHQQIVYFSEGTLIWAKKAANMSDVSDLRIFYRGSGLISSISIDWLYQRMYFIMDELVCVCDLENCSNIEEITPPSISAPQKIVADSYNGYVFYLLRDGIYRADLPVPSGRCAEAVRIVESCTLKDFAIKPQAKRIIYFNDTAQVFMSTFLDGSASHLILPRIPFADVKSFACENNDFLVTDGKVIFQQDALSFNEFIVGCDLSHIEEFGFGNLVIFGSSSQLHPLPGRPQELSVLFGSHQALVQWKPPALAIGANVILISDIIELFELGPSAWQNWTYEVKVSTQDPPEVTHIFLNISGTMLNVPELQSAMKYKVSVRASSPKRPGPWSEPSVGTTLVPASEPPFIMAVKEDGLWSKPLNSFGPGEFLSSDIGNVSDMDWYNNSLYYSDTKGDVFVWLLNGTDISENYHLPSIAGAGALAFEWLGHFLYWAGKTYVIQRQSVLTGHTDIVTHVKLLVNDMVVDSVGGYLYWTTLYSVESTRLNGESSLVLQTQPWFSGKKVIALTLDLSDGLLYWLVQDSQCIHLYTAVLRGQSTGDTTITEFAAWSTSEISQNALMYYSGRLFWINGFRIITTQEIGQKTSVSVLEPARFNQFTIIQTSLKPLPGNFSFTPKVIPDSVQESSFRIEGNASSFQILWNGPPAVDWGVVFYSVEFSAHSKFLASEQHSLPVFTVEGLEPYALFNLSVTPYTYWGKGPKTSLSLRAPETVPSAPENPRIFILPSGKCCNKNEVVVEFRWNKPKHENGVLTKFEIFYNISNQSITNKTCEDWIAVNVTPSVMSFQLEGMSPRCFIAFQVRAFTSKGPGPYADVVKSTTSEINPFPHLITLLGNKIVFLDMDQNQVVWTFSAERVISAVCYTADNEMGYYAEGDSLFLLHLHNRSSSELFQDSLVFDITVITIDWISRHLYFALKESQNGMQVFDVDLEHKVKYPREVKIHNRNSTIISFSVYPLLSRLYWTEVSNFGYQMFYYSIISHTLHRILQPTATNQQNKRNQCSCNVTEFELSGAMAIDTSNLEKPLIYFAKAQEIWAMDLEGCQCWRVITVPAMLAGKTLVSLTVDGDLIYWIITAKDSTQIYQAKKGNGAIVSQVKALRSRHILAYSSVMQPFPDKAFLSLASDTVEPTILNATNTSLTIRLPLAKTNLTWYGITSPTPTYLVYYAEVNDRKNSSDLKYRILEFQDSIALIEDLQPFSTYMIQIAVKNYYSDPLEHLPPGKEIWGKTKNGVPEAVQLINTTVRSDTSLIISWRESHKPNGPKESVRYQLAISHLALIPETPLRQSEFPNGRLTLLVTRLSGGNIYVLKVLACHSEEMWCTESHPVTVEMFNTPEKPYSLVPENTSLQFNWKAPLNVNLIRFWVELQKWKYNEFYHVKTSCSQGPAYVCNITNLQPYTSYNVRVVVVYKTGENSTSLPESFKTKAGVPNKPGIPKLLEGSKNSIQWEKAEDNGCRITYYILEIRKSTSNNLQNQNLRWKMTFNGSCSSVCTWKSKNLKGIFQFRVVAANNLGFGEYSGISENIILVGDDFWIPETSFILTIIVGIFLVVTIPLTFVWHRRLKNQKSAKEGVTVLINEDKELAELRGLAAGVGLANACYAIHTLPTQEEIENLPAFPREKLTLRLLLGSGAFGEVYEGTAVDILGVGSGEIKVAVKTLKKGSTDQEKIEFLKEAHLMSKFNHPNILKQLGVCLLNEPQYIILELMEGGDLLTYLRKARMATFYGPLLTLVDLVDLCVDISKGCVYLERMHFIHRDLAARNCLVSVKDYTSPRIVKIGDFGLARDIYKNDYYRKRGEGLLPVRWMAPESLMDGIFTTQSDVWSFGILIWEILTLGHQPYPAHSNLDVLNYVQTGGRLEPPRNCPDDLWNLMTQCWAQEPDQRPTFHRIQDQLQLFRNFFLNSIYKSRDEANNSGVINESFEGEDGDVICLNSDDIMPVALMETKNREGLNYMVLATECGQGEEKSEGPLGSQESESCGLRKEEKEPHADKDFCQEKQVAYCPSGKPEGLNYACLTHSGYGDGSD

Compound	inhibition [%]
Nc1ncnc2occ(-c3ccc(NC(=O)Nc4cc(C(F)(F)F)cc(C(F)(F)F)c4)cc3)c12	1.98
CCn1c(-c2nonc2N)nc2c(N3CCCC3)nccc21	4.19
CCn1c(-c2nonc2N)nc2cnc(Oc3cccc(NC(=O)c4ccc(OCCN5CCOCC5)cc4)c3)cc21	8.56
COc1ccccc1Nc1ncc(-c2ccccc2)o1	5.04
Cc1cccc(-c2n[nH]cc2-c2ccc3ncccc3n2)n1	1.26
CC1=C(C(=O)Nc2ccc3[nH]ncc3c2)C(c2ccc(F)cc2)NC(=O)N1 (stereo unspecified)	7.19
CCCN1CCC=C(c2ccc(Nc3nc(Nc4ccccc4C(N)=O)c4cc[nH]c4n3)c(C)c2)C1	24.3
CS(=O)(=O)Nc1ccc(N/C=C2\C(=O)Nc3ccccc32)cc1	1.48
CCN1CCC(CC(=O)Nc2n[nH]c3nc(-c4cccs4)c(Br)cc23)CC1	-0.25
CS(=O)(=O)CCNCc1ccc(-c2ccc3ncnc(Nc4ccc(OCc5cccc(F)c5)c(C(F)(F)F)c4)c3c2)o1	6.01
COc1ccc(-c2nn3ncccc3c2-c2ccnc(Nc3ccc(Cl)c(C(F)(F)F)c3)n2)cc1	2.34
c1cnn2ncc(-c3ccnc(Nc4ccc5c(c4)OCCO5)n3)c2c1	79.9
CCn1c(-c2nonc2N)nc2cncc(C(=O)N3CC[C@H](N)C3)c21	7.46
NCc1ccc(-c2nc(-c3ccc(Cl)c(O)c3)c(-c3ccncc3)[nH]2)cc1	2.98
COc1cc2ncn(-c3cc(OCc4ccccc4C(F)(F)F)c(C(N)=O)s3)c2cc1OC	5.76
COc1ccc(-c2ccncc2)cc1C(N)=O	5.72
Cc1cc(O)cc(C)c1/C=C/c1cncc(-c2nn[nH]n2)c1	6.66

Compound	inhibition [%]
Nc1nc(-c2ccc3c(c2)C(=Cc2cc(Br)c(O)c(Br)c2)C(=O)N3)cs1	2.9
COc1cccc(-n2ncc3c(N/N=C/c4cccc(F)c4)ncnc32)c1	3.12
COC(=O)Nc1nc2cc(Oc3ccc(NC(=O)Nc4cccc(C(=O)O)c4)cc3)ccc2[nH]1	-2.86
Cc1nn(C)c2cc(N(C)c3ccnc(Nc4cccc(S(N)(=O)=O)c4)n3)ccc12	63.2
COc1cc2ncn(-c3cc(OCc4ccccc4Cl)c(C(N)=O)s3)c2cc1OC	9.59
CC(=O)Nc1cccc(C#Cc2cncnc2Nc2ccc(OCc3cccc(F)c3)c(Cl)c2)n1	2.41
COc1ccc(COc2ccc(Cc3cnc(N)nc3N)cc2OC)cc1	5.47
Nc1nc(-c2ccccn2)c(-c2ccc3ncccc3n2)s1	2.94
CC1=C(C(=O)Nc2ccc3[nH]ncc3c2)C(c2ccc3ccccc3c2)CC(=O)N1 (stereo unspecified)	7.1
Cn1cc(C=C2C(=O)Nc3cccnc32)c2ccccc21	4.42
COc1ccc(-c2coc3ncnc(N)c23)cc1	6.03
CS(=O)(=O)CCNCc1nc(-c2ccc3ncnc(Nc4ccc(F)c(Cl)c4)c3c2)cs1	-1.86
O=C1Nc2ccc(C(=O)c3ccco3)cc2C1=Cc1cc(Cl)c(O)c(Cl)c1	6.01
COc1cc2ncn(-c3cc(O[C@H](C)c4ccccc4Cl)c(C(N)=O)s3)c2cc1OC	10.7
CS(=O)(=O)CCN(CC#N)Cc1ccc(-c2ccc3ncnc(Nc4ccc(OCc5cccc(F)c5)c(Cl)c4)c3c2)o1	6.53
CC(C)=Cc1cccc2c1/C(=N/Nc1ccc(S(N)(=O)=O)cc1)C(=O)N2	-0.28
CCn1c(-c2nonc2N)nc2c(C#CC(C)(C)O)nc(OC[C@@H](N)c3ccccc3)cc21	2.07

Molecular target: Proto-oncogene tyrosine-protein kinase ROS (Homo sapiens) (UniProt P08922)
Details: at 1 µM

Compound	inhibition [%]
Nc1ncnc2occ(-c3ccc(NC(=O)Nc4cc(C(F)(F)F)cc(C(F)(F)F)c4)cc3)c12	15.9
CCn1c(-c2nonc2N)nc2c(N3CCCC3)nccc21	4.49
CCn1c(-c2nonc2N)nc2cnc(Oc3cccc(NC(=O)c4ccc(OCCN5CCOCC5)cc4)c3)cc21	11
COc1ccccc1Nc1ncc(-c2ccccc2)o1	11.2
Cc1cccc(-c2n[nH]cc2-c2ccc3ncccc3n2)n1	4.08
CC1=C(C(=O)Nc2ccc3[nH]ncc3c2)C(c2ccc(F)cc2)NC(=O)N1 (stereo unspecified)	29.2
CCCN1CCC=C(c2ccc(Nc3nc(Nc4ccccc4C(N)=O)c4cc[nH]c4n3)c(C)c2)C1	61.2
CS(=O)(=O)Nc1ccc(N/C=C2\C(=O)Nc3ccccc32)cc1	6.73
CCN1CCC(CC(=O)Nc2n[nH]c3nc(-c4cccs4)c(Br)cc23)CC1	-0.04
CS(=O)(=O)CCNCc1ccc(-c2ccc3ncnc(Nc4ccc(OCc5cccc(F)c5)c(C(F)(F)F)c4)c3c2)o1	4.01
COc1ccc(-c2nn3ncccc3c2-c2ccnc(Nc3ccc(Cl)c(C(F)(F)F)c3)n2)cc1	2.35
c1cnn2ncc(-c3ccnc(Nc4ccc5c(c4)OCCO5)n3)c2c1	82.7
CCn1c(-c2nonc2N)nc2cncc(C(=O)N3CC[C@H](N)C3)c21	6.07
NCc1ccc(-c2nc(-c3ccc(Cl)c(O)c3)c(-c3ccncc3)[nH]2)cc1	8.44
COc1cc2ncn(-c3cc(OCc4ccccc4C(F)(F)F)c(C(N)=O)s3)c2cc1OC	20.6
COc1ccc(-c2ccncc2)cc1C(N)=O	17.5
Cc1cc(O)cc(C)c1/C=C/c1cncc(-c2nn[nH]n2)c1	11.7

Compound	inhibition [%]
Nc1nc(-c2ccc3c(c2)C(=Cc2cc(Br)c(O)c(Br)c2)C(=O)N3)cs1	7.73
COc1cccc(-n2ncc3c(N/N=C/c4cccc(F)c4)ncnc32)c1	10.6
COC(=O)Nc1nc2cc(Oc3ccc(NC(=O)Nc4cccc(C(=O)O)c4)cc3)ccc2[nH]1	3.11
Cc1nn(C)c2cc(N(C)c3ccnc(Nc4cccc(S(N)(=O)=O)c4)n3)ccc12	80.2
COc1cc2ncn(-c3cc(OCc4ccccc4Cl)c(C(N)=O)s3)c2cc1OC	29.2
CC(=O)Nc1cccc(C#Cc2cncnc2Nc2ccc(OCc3cccc(F)c3)c(Cl)c2)n1	-0.69
COc1ccc(COc2ccc(Cc3cnc(N)nc3N)cc2OC)cc1	4.98
Nc1nc(-c2ccccn2)c(-c2ccc3ncccc3n2)s1	4.03
CC1=C(C(=O)Nc2ccc3[nH]ncc3c2)C(c2ccc3ccccc3c2)CC(=O)N1 (stereo unspecified)	14.5
Cn1cc(C=C2C(=O)Nc3cccnc32)c2ccccc21	10.1
COc1ccc(-c2coc3ncnc(N)c23)cc1	7.88
CS(=O)(=O)CCNCc1nc(-c2ccc3ncnc(Nc4ccc(F)c(Cl)c4)c3c2)cs1	1.3
O=C1Nc2ccc(C(=O)c3ccco3)cc2C1=Cc1cc(Cl)c(O)c(Cl)c1	11.2
COc1cc2ncn(-c3cc(O[C@H](C)c4ccccc4Cl)c(C(N)=O)s3)c2cc1OC	36.5
CS(=O)(=O)CCN(CC#N)Cc1ccc(-c2ccc3ncnc(Nc4ccc(OCc5cccc(F)c5)c(Cl)c4)c3c2)o1	4.3
CC(C)=Cc1cccc2c1/C(=N/Nc1ccc(S(N)(=O)=O)cc1)C(=O)N2	20
CCn1c(-c2nonc2N)nc2c(C#CC(C)(C)O)nc(OC[C@@H](N)c3ccccc3)cc21	11.2
